This test deals with Plasmodium falciparum. The test is described as follows: GSK_TCMDC: Inhibition of Plasmodium falciparum 3D7 in whole red blood cells, using parasite LDH activity as an index of growth. Test compounds present at 2uM. In kind it is functional.
Take `CC1=NN(c2ccc(C)c(C)c2)C(=O)C1=NNc1cccc(-c2cccc(NC(=O)OC(C)(C)C)c2)c1O`: the Inhibition (commonly the relative decrease from the control value, in per cent) was 94%.

Regarding `Cc1cc(CN2CCC(C(=O)Nc3ccc(-c4nc5ccccc5[nH]4)cc3)CC2)oc1C`, the Inhibition amounted to 95%.

As to `CCc1c[nH]c2c(N3CCCCS3(=O)=O)cc(C(=O)N[C@@H](Cc3ccccc3)[C@H](O)CNCc3cccc(OC)c3)cc12.O=CO`, the Inhibition came out at 86%.

`Cc1nnsc1C(=O)Nc1ccc(-c2ccc(-c3nc4cccc(C)c4[nH]3)s2)cc1`: the Inhibition stood at 100%.

`O=C(O)C(F)(F)F.O=S(=O)(/C=C/c1ccccc1)N(Cc1ccc(-c2ccc(CNCCOc3ccccc3)cc2)cc1)CC1CCCCN1` (configuration not stated): the Inhibition was 99%.

`CC(=O)Nc1ccc(C(=O)Nc2cccc(-c3csc(-c4nc5ccccc5[nH]4)c3)c2)cn1`: the Inhibition is 100%.

As for `O=C(NC1CCN(Cc2ccc3c(c2)OCCO3)CC1)c1ccc(-c2cccc(C(F)(F)F)c2)s1.O=C(O)C(F)(F)F`, the Inhibition was found to be 100%.

Regarding `COc1ccc2nccc([C@@H](O)CN3CCC(NCc4cc5c(cc4F)SCC(=O)N5)CC3)c2n1`, the Inhibition worked out at 96%.

`N#Cc1ccc(-c2ccc(C(=O)NCCCCN3CCC(c4cn(CCCO)c5ccccc45)CC3)cc2)cc1` yielded an Inhibition of 98%.

Compound `OC(CNc1ccnc(Nc2ccccc2)n1)c1ccc(C(F)(F)F)cc1` (configuration not stated) gave an Inhibition of 100%.

In turn, `N#Cc1ccc(N(CCNS(=O)(=O)c2cc(Br)c(Cl)s2)Cc2ccccc2C(F)(F)F)cc1C(F)(F)F` returned an Inhibition of 92%.

Turning to `COc1ccc(Nc2nccc(-c3c(-c4cccc(NC(=O)c5c(F)cccc5F)c4)nn4ccccc34)n2)cc1Cl`, the Inhibition amounted to 95%.
